Bioassay records as filed in PubChem.
FBW7 activator: activators of human E3 ligase FBW7 | Q969H0 | AlphaScreen FBW7–phospho-cyclin E peptide binding, activator screen | normalized activity (activation), % at 26.1 µM | 650,000 compounds, 0.13% hits; in the data active = normalized activity above about 1.9%;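 note: purified mutant Fbw7 with reduced substrate affinity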
MITF primary: inhibitors of human MITF; AlphaScreen MITF homodimerization, bead proximity signal; inhibition, % at 2.6 µM; 650,000 compounds, 0.91% hits; AID 1259374; in the data active = inhibition above about 50%
GPR151 activ: activators of human GPR151; Q8TDV0; PathHunter beta-arrestin GPR151 cells, luminescence; activation, % at 11.2 µM; 650,000 compounds, 1% hits; AID 1508602; in the data active = activation above about 4.9%
TEAD-YAP inh: TEAD-YAP interaction inhibition; HEK-TIYL cells, TEAD-Gal4/YAP UAS-luciferase luminescence; inhibition, % at 9.12 µM; 640,000 compounds, 1.4% hits; AID 1259422; in the data active = inhibition above about 32%
GPR151 confirm: confirmation of human GPR151 activators; shares compounds with GPR151 activ; GPR151 PathHunter beta-arrestin cells, luminescence, 90 min; % of EA-reagent control over plate median; activation, % at 11.2 µM; 6,700 tested, under 10 active; AID 1508609;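 active = mean percent activation across replicates above the confirmation screen cutoff of 4.91%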
GPR119 ag: GPR119 activation, counter-screen for GPR151 activators; shares compounds with GPR151 activ; GPR119 PathHunter beta-arrestin cells, luminescence, 90 min; 0 = compound-well median, 100 = enzyme-acceptor control; activation, % at 11.2 µM; 6,700 compounds, 0.3% hits; AID 1508611;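 active = mean percent activation in the counterscreen above 29.09%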;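 note: counterscreen on off-target GPR119 to flag nonselective hits from the GPR151 activator screen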
Each line names hits and unclear results; the compound was inactive in the other large screens (follow-up assays come after a bar, where shown). A selection: hits, their analogues and other compounds. The true share with any hit is near 3.4%.

O=C(Nc1ccc([N+](=O)[O-])cc1Cl)c1cnn2cc(Br)cnc12	GPR151 activ 7.2 | GPR151 confirm inactive | GPR119 ag inactive
O=C(C1CCCCC1)N1CCC(c2nc3ccccc3[nH]2)CC1	GPR151 activ 5.8 | GPR151 confirm inactive | GPR119 ag inactive
O=C(Nc1ccc(S(=O)(=O)Nc2ncccn2)cc1)C(c1ccccc1)c1ccccc1	GPR151 activ 7.1 | GPR151 confirm inactive | GPR119 ag inactive
CCCC1(C)N=C(c2ccc(CC)cc2)CC(c2cc(Br)ccc2O)N1 (centres undefined)	GPR151 activ 11.5 | GPR151 confirm inactive | GPR119 ag inactive
CCCC(=O)Nc1ccc(NC(=O)C(C)C)nc1	none
O=C(O)CCC/C=C\C[C@@H]1[C@@H](/C=C/[C@H](O)CCc2ccccc2)[C@H](O)C[C@@H]1O	GPR151 activ 5.6 (no result: FBW7 activator, TEAD-YAP inh) | GPR151 confirm inactive | GPR119 ag inactive
CCN1CCN(c2ncn(-c3ccc(Nc4nccc(-c5cc(C#N)cc(N6CCOCC6)c5)n4)cc3)n2)CC1	none
COc1ccc(/C=C2/c3ccccc3-c3cc4c(C)cc(C)nc4cc32)cc1OC	GPR151 activ 5.8 | GPR151 confirm inactive | GPR119 ag inactive
CCc1nnc(NC(=O)CSc2nc(O)c(NC(C)=O)c(=O)[nH]2)s1	none
CCc1ccc(-n2c(SCc3cc(=O)n4c(C)cccc4n3)nc3[nH]ncc3c2=O)cc1	GPR151 activ 5.8 | GPR151 confirm inactive | GPR119 ag inactive
COc1cc2[nH]c(=O)n(CCCC(=O)NCc3ccccc3Cl)c(=O)c2cc1OC	GPR151 activ 6.8 | GPR151 confirm inactive | GPR119 ag inactive
COc1ccc(C(=O)c2c(/C=C/N(C)C)oc3ccc(OC)cc23)cc1	none
COc1ccc(O)c(CN[C@H]2C[C@@H](C(=O)NC(C)C)N(Cc3ccc4ccccc4c3)C2)c1	none
COc1ccc(/C=C/C(=O)Nc2sc3c(c2C(N)=O)CCCCC3)cc1	none
COc1ccc(-c2noc(CN(C)Cc3ccncc3C)n2)c(OC)c1OC	GPR151 activ 14.9 | GPR151 confirm inactive | GPR119 ag inactive
CN(C)CCOC(=O)/C(C#N)=C\c1ccc(-c2cccc(Cl)c2)o1	none
O=C(O)c1cccc(N/N=C/c2ccccn2)c1	none
C=CCOc1ccc(CNCCO)cc1OCC	GPR151 activ 7.6 | GPR151 confirm inactive | GPR119 ag inactive
CCCCOc1ccc(/C=c2\sc3nc(-c4ccncc4)nn3c2=O)cc1	GPR151 activ 5.1 | GPR151 confirm inactive | GPR119 ag inactive
COc1ccccc1NS(=O)(=O)c1ccc(CN2C(=O)c3cccnc3C2=O)cc1	GPR151 activ 7.3 | GPR151 confirm inactive | GPR119 ag inactive
COc1ccccc1-c1ccc(/C=C/C(=O)c2ccco2)o1	none
O=C(CCNS(=O)(=O)c1ccc(Cl)cc1)N1CCC2(CC1)OCCO2	none
O=C(CSc1nnc2c3ccccc3n(CCc3ccccc3)c2n1)N1c2ccccc2Sc2ccccc21	none
O=C(NCc1cccc(F)c1)C1CC2CCCN2C12C(=O)Nc1ccccc12 (centres undefined)	none
CNc1ccc(C(=O)OCC(=O)Nc2sc3c(c2C(N)=O)CCC(C)C3)cc1[N+](=O)[O-] (centres undefined)	none
CN(C)c1ccc(NC(=S)Nc2ccccc2)cc1	none
CC(=O)NCCSCc1cc2cccc3c2n(c1=O)CCC3	GPR151 activ 6.3 | GPR151 confirm inactive | GPR119 ag inactive
Cc1cc(=O)oc2c(C)c(OCC(=O)N(C)C)ccc12	GPR151 activ 18 | GPR151 confirm inactive | GPR119 ag inactive
CN1CCN(c2nc3ccc(OC(=O)c4cccc(F)c4)cc3s2)CC1	none
CN(C)c1ccc(CNC(C)(C)CO)cc1	GPR151 activ 5.1 | GPR151 confirm inactive | GPR119 ag inactive
CSc1ccccc1C(=O)C1CCCN(C(=O)Cn2cnc3ccccc32)C1 (centres undefined)	none
Cc1ccc(C)c(NC(=O)CN2CCC(c3nc4ccccc4[nH]3)CC2)c1	GPR151 activ 6.0 | GPR151 confirm inactive | GPR119 ag inactive
